# Reference: PubChem BioAssay (NCI)
# About 79,000 compounds went through this panel and 15% of them were active in at least one assay; those are over-represented in the sample as a whole. Values without a mark were called inactive. Rule as the data show it: active = growth inhibition above about 70%; inactive = the rest.
# Assay: NCI Yeast Anticancer Drug Screen. Data for the rad50 strain (AID 155);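 also: 0% = growth of vehicle-only cultures of the same strain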
# Settings: S. cerevisiae rad50 strain growth inhibition; at 50.0 µM; hits give high values
# Summary of the method: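 Growth of the mutant yeast was measured after compound exposure and referenced to vehicle-treated cultures.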
row,Structure (SMILES),growth inhibition [%]
1,CN1CCCNCCN(CCc2ccccn2)CCCN(C)CC1,2.75
2,CC(C)(c1ccc(O)c([N+](=O)[O-])c1)c1ccc(O)c([N+](=O)[O-])c1,-2.65
3,CCOC(=O)C(NC(=O)C(CCCCNP(=O)(OCC)OCC)NC(=O)C(C)NC(C)=O)C(C)C (stereo not drawn),-10.7
4,CC(=O)Nc1cc(C)cc(Br)c1,-6.85
5,O=C(O)COc1ccccc1OCC(=O)O,17.4
6,CC(=O)CC(C)(C)c1cc(CC(C)(C)C(N)=O)on1,0.75
7,CCOC(=O)C(C#N)=C1c2ccccc2Oc2ccccc21,-3.7
8,CN1NC(c2ccc(Cl)cc2)=C(C#N)C(=O)CC1c1ccccc1 (stereo not drawn),2.1
9,CN(C)c1nc(N(C)C)c2cnn(C)c2n1,21.7
10,Cc1ccc(Nc2nc(C)c(C(=O)C/C(=N/NC(N)=S)C(=O)Nc3cc(Cl)cc(Cl)c3)s2)cc1,-13.3
11,OCn1c2ccccc2c2ccccc21,19.8
12,CCCCn1cc(C(=O)O)c(=O)c2c3sccc3ccc21,-24.1
13,CCOC(=O)C1CN(C2CCCCC2)CCC1=O (stereo not drawn),-2.45
14,O=C1/C(=C/c2cccs2)CCc2ccccc21,20.6
15,C=CCOc1cc(=O)[nH]c2ccccc12,-14.1
16,CCOC(=O)c1ccccc1[N+](=O)[O-],22.8
17,O=C1OCCC2(CCN(Cc3ccccc3)CC2)O1,11.2
18,CCCCC1CCC(C(=O)O)=NC1 (stereo not drawn),5.65
